An excerpt weighted towards active compounds, which were near 2.8% of everything screened.
Shn3 3UTR inh = Schnurri-3 reporter inhibition in Clone20 osteoblasts; Clone20 osteoblast Shn3 3'UTR firefly luciferase, 24 h; inhibition, % at 12.5 µM; actives 0.52% (n = 360,000);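 active = mean inhibition of at least 75% with every replicate also reaching 75%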
PAX8 inh HTS = lowers PAX8-driven luciferase in RMG-I cells; actives 1.2% (n = 360,000); RMG-I TPO-luciferase reporter, SteadyGlo, 24 h; inhibition, % at 12.6 µM; AID 652154;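 active = mean replicate inhibition at least 60% with every replicate also reaching 60%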;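 note: luciferase light reporting Pax8 driven TPO promoter activity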
Env fusion inh = blocks HIV Env-driven cell-cell fusion. HeLa-JRFL Env/CEM21 cell fusion, luciferase. inhibition, % at 12.3 µM. actives 1.1% (n = 360,000);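 active = mean replicate inhibition score of at least 50 and every replicate individually at or above 50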
NSD2 inh = NSD2 (human) methyltransferase inhibition; O96028; NSD2 peptide methylation, AlphaScreen, 120 min; inhibition, % at 12.5 µM; actives 0.54% (n = 310,000); in the data active = inhibition above about 50%
Target sequence (O96028 whole entry, looked up): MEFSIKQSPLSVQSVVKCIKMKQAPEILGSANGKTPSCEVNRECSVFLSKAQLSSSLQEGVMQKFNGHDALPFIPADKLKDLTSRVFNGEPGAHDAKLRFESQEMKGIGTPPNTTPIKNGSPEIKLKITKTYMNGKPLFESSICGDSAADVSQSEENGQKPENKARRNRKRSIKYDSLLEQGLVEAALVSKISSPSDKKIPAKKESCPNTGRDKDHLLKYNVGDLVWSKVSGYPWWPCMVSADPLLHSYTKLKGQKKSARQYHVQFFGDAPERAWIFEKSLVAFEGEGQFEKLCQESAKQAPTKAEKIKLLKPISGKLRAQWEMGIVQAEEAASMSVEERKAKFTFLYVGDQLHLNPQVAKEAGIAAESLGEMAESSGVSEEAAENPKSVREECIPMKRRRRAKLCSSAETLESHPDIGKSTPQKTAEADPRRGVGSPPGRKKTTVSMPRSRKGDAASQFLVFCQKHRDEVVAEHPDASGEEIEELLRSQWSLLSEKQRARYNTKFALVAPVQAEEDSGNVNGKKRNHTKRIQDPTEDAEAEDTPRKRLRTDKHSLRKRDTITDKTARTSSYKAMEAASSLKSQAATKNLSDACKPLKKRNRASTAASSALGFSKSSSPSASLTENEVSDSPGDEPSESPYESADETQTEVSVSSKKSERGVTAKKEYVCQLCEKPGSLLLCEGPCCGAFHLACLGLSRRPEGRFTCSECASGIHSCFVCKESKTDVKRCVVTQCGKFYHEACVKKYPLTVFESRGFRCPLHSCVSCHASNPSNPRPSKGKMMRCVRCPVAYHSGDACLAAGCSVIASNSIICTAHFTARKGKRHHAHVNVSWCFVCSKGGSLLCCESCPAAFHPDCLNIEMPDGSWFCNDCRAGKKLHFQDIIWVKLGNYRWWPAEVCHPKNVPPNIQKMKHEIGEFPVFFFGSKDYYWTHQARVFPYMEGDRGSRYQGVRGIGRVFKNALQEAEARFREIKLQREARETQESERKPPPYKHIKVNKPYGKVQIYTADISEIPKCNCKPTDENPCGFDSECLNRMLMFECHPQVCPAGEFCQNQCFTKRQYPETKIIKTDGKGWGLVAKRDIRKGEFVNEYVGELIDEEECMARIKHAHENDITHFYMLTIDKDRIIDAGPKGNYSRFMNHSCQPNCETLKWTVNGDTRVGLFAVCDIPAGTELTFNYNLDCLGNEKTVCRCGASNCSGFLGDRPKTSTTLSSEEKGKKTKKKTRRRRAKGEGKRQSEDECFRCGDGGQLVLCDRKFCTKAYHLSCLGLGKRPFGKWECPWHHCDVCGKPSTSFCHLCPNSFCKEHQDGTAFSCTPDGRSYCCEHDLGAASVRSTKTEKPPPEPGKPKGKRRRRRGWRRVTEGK
Glyco luc inh = blocks N-linked glycosylation in D54 reporter cells; AID 588692; D54 ERlucT glycosylation luciferase reporter, 24 h; percent of 100 nM tunicamycin response; actives 0.23% (n = 360,000); reporter increase, % at 12.5 µM;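 active = mean luciferase reporter signal, scaled so untreated is 0 and the glycosylation-blocking control 100, at or above a set limit in every replicate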;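 note: luciferase carries N-glycosylation sites so blocking glycosylation raises the light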
EBV LMP1 NFkB = reduces LMP1-driven NF-kappaB luciferase signal; LMP1-induced NF-kappaB luciferase reporter cells, luminescence; inhibition, % at 12.5 µM; actives 0.69% (n = 350,000); AID 504558; in the data active = inhibition above about 41%
Alpha artifact = interferes with AlphaScreen signal, flagging NSD2 false positives | AC35, µM (titrated, usually from 10 µM) | AlphaScreen artifact counterscreen, preloaded methylated H4 peptide | actives 9.4% (n = 1,500) | shares compounds with NSD2 inh; call rule not given here
Numbers stand for hits; - = inactive; ? = inconclusive; . = no result given.

SMILES | Shn3 3UTR inh | PAX8 inh HTS | Env fusion inh | NSD2 inh | Glyco luc inh | EBV LMP1 NFkB | Alpha artifact
OC[C@@H]1[C@H](c2ccc(/C=C/c3ccccc3)cc2)[C@H]2CN(CCC(F)(F)F)CCCCN12 | . | - | . | . | . | . | .
COc1ccc(C(=O)Nc2c3c(nn2-c2ccc(Cl)cc2)CS(=O)(=O)C3)cc1 | - | - | - | 69.4 | - | - | -
COc1cc(/C=N/O)ccc1OCc1ccc(Cl)cc1 | . | - | - | - | . | . | .
C[C@@H]1CCCCO[C@@H](CN(C)C(=O)c2ccccc2)[C@H](C)CN([C@H](C)CO)C(=O)c2cc(NC(=O)Nc3ccccc3)ccc2O1 | . | - | - | . | . | . | .
CC(=O)NC1=NC(=O)/C(=C/c2cc(C)n(-c3cccc(C(=O)O)c3)c2C)S1 | - | - | - | 131 | - | - | -
Cc1cccc(C)c1OCC(O)CNS(=O)(=O)c1ccccc1C(=O)N1CCCCC1 (stereo not drawn) | - | . | - | 104.7 | - | - | -
Cc1nc2c(=O)[nH]c(=S)[nH]c2[nH]c1=O | - | - | - | 84 | - | - | -
CN(Cc1ccc(F)cc1)C(=O)c1cccc(S(=O)(=O)N2CCN(c3ccccc3)CC2)c1 | - | - | - | - | - | - | .
O=C(Nc1cc(Cl)ccc1-n1cncn1)c1cccs1 | - | - | - | 67.6 | - | - | -
COc1cccc(NC(=O)CN(C)C(=O)c2cccc(S(=O)(=O)N3CCN(c4ccc(F)cc4)CC3)c2)c1 | - | - | - | - | - | - | .
CC(C)NC(=O)Nc1ccc2c(c1)C(=O)N([C@@H](C)CO)C[C@H](C)[C@H](CN(C)C)OCCCC[C@H](C)O2 | . | - | - | . | . | . | .
CC(C)(C)OC(=O)NCCCCCc1cn([C@@H](CO)C(=O)NCCCCCCCCCCC(=O)N2CCN(C(=O)OC(C)(C)C)CC2)nn1 | - | - | - | . | - | - | .
CCCNC(=O)C[C@H]1CC[C@H]2[C@H](COc3ccc(NC(=O)NC(C)C)cc3C(=O)N2C)O1 | . | - | . | . | . | . | .
CCCC(=O)N(Cc1cc(=O)[nH]c2ccccc12)c1cccc(C)c1 | - | - | - | - | - | - | .
O=C(c1cccc(S(=O)(=O)N2CCCCCC2)c1)N1CCN(c2ccccc2F)CC1 | - | - | - | - | - | - | .
Cc1ccc2[nH]c3nc(N/N=C/c4cccc(O)c4)nnc3c2c1 | - | - | - | - | - | - | .
Cc1cc(C)cc(-n2c(C)nc3cc(C(=O)O)ccc32)c1 | - | - | - | 73 | - | - | -
CC1=NN(c2ccccc2)C(=O)C1C=Nc1ccccc1O (stereo not drawn) | - | - | - | - | - | - | .
O=S1(=O)CCO[C@H]2Cc3ccccc3[C@H]2N1Cc1cccc(F)c1 | - | - | - | . | - | - | .
CN1c2ccc(-c3ccc(F)cc3)cc2[C@H]2[C@H](CCN2S(=O)(=O)c2ccc(F)cc2)[C@H]1CO | . | - | . | . | . | . | .
C[C@@H]1CN([C@@H](C)CO)C(=O)c2cc(-c3ccccc3F)cnc2O[C@@H]1CN(C)C(=O)NC1CCCC1 | . | - | - | . | . | . | .
O=C(CSc1nc(SCC(=O)NCc2ccccc2)n(-c2ccccc2)n1)NCc1ccccc1 | - | . | . | 81 | - | - | -
Cc1ccc(S(=O)(=O)N[C@H]2CC[C@H](CCNC(=O)C3CCCCC3)O[C@H]2CO)cc1 | . | - | - | . | . | . | .
C[C@H]1CN([C@@H](C)CO)C(=O)Cc2cc(NC(=O)C3CCCCC3)ccc2O[C@@H]1CN(C)Cc1ccncc1 | . | . | - | . | . | . | .
CN(C)c1ccc(C=C2C=C(c3ccccc3)OC2=O)cc1 | - | - | - | - | - | - | .
SMILES | Shn3 3UTR inh | PAX8 inh HTS | Env fusion inh | NSD2 inh | Glyco luc inh | EBV LMP1 NFkB | Alpha artifact
O=C1C(=O)N(CCS(=O)(=O)c2ccccc2)c2ccc(F)cc21 | - | - | - | 100 | - | - | -
CCCCN(C)CCCNC(=O)Cn1cc2c(n1)-c1c(oc(C(=O)N3CCCC3)c1C)CC2 | - | - | - | - | - | - | .
CC1(C)CC(N=C2C=CC3=NC45CCCCC4CC4=C(CCCC4)N5C3=C2)CC(C)(C)N1 (stereo not drawn) | . | . | . | 64 | . | . | -
O=C1c2cccc(NCCCNCCO)c2C(=O)c2cccc(NCCCNCCO)c21 | - | - | - | 88 | - | - | 4.2µM
COc1cccc(S(=O)(=O)N2CC[C@@H]3[C@@H](CO)Nc4ccc(Br)cc4[C@@H]32)c1 | . | - | . | . | . | . | .
Cc1cccc(C)c1NC(=O)c1c[nH]c2ccccc12 | - | - | - | 143 | - | . | -
NNC(=O)c1ccc(CSc2cccc3cccnc23)cc1 | - | - | - | - | - | - | .
CN(CCc1ccccc1)C1CCCN(S(=O)(=O)N(C)C)C1 (stereo not drawn) | - | - | - | 53 | - | - | -
Cc1ccccc1N(C(=O)c1snc(C(N)=O)c1N)C(C)C(=O)NC1CCCCC1 (stereo not drawn) | - | - | - | 78 | - | - | -
CC(NC1=CC(=O)c2cccnc2C1=O)C(O)c1ccccc1 (stereo not drawn) | - | ? | - | 113.6 | - | - | -
Cc1ccc(S(=O)(=O)NC(C(=O)N2CCN(S(=O)(=O)c3cccc(F)c3)CC2)C(C)C)cc1 (stereo not drawn) | - | - | - | 94 | - | - | -
Cn1c(=O)c(-c2ccccc2)nc2ccccc21 | - | . | - | 126 | - | - | -
COc1ccccc1-c1ccc2c(c1)O[C@H](CN(C)Cc1ccc3c(c1)OCO3)[C@@H](C)CN([C@H](C)CO)S2(=O)=O | . | - | - | . | . | . | .
COc1cccc(CNc2cccc3cccnc23)c1O | - | . | - | 50.3 | - | - | -
COc1cccc(/C=C2\N=C(SC)SC2=O)c1OC | - | - | - | 99 | - | - | -
Cc1cc(/C=N/NC(=O)c2cccc(N(C)C)c2)c(C)n1-c1cc(C(=O)O)cc(C(=O)O)c1 | - | - | - | 55 | - | - | -
Cc1c(Br)c(=O)oc2c(Br)c(O)c(O)cc12 | - | - | - | 110.6 | - | - | -
COc1ccc(/C=C/C(=O)c2cc(Br)ccc2OC(=O)c2ccco2)cc1OC | - | - | - | - | - | - | .
O=C(CCc1nnc(-c2ccccc2)o1)NCc1cc(F)ccc1F | - | - | - | 51 | - | - | -
O=c1[nH]c(NCCO)c(N=Cc2ccccc2)c(=O)[nH]1 | - | - | - | 104.1 | - | - | -
CC1=NN(c2ccc(C(=O)O)c(N)c2)C(=O)C1 | - | - | - | 130.1 | - | - | -
CCOc1ccc(CNc2nnnn2C)cc1 | - | - | - | - | - | - | .
Oc1ccc(Br)cc1CNc1cccc2cccnc12 | - | - | - | - | - | - | .
CCN(CC)CCSc1nc2ccccc2c(=S)n1-c1ccccc1 | . | - | - | 108 | . | . | -
N#CC(C#N)=Cc1cccn1-c1ccc(C(=O)O)cc1 | - | - | - | 100 | - | - | -
CCOCCCNC(=O)Cn1cc2c(n1)-c1c(oc(C(=O)N3CCCC3)c1C)CC2 | - | . | - | 97 | - | - | -
